CHX counter – affects cycloheximide protein synthesis inhibition readout, counter-screen. cell reporter, cycloheximide protein synthesis inhibition counterscreen. max response, %. 12% of 300,000 active. AID 2314; in the data active = max response mostly above about 13%, no sharp cut-off; inactive = mostly below about 14%; note: read at 38.3 µM for the half of the compounds with a filed dose; 0% is about no effect
HCMV antiviral – human cytomegalovirus inhibition. HFF cells, HCMV-luciferase reporter, 72 h; stronger effect = lower value. activity change, negative = inhibition, % at 57.5 µM. 4.5% of 410,000 active; in the data active = activity change below about -60%; inconclusive = no clear call, values can overlap the other calls; inactive = above about -39%; note: % is set by controls: 0 for no effect and ±100 for the full control effect
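HFF cells seeded 16 h at 37C, treated with compounds, infected with luciferase-reporter HCMV at MOI 1 PFU/cell; luciferase read at 72 h post infection, normalized to buffer-only and Salinomycin controls.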
HCV inhibitor – blocks hepatitis C virus; 3.4% of 340,000 active; Potency, µM (doses to about 41.8 µM), without a hit: at the highest dose activity change, negative = inhibition, hits mostly inhibitors; Huh7.5.1 HCVcc-Cre infection, luciferase reporter, 44 h; note: potency is the fitted concentration of half-maximal effect; % is set by controls: 0 for no effect and ±100 for the full control effect
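Infectious HCVcc-Cre (~0.5 moi) was added to cells just after compound, with cells seeded 4 h earlier at 1,000 per well. Luciferase activity after 44 h culture reported infection; substrate was incubated 15 min at room temperature before reading.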
Pf growth 48h – P. falciparum growth inhibition at 48 hours (one generation); P. falciparum luciferase growth in erythrocytes, 48 h; Potency, µM (series often up to 28.7 µM), inactives show at the highest dose activity change, negative = inhibition, usual class: inhibitors; 5.9% of 310,000 active; AID 504832; note: potency is the fitted concentration of half-maximal effect; % is set by controls: 0 for no effect and ±100 for the full control effect
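Growth was read as firefly luciferase luminescence after a 48 h, 37 C, 5% CO2 exposure of compounds to reporter-bearing P. falciparum cultures (0.1% parasitemia, 2% hematocrit final) in Albumax-supplemented RPMI 1640.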
Pf growth 96h – inhibits malaria parasite growth, 96 h; P. falciparum luciferase reporter growth, 96 h; Potency, µM (titrated, usually from 28.7 µM), for the others: top-dose activity change, negative = inhibition, most hits filed as inhibitors; 6.9% of 320,000 active; AID 504834; note: potency is the fitted concentration of half-maximal effect; % is set by controls: 0 for no effect and ±100 for the full control effect
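Two parasite generations (96 h, 37 C, 5% CO2) of compound exposure in infected erythrocytes (0.05% parasitemia, 2% hematocrit). Luciferase-reporter P. falciparum; decreased luminescence indicates inhibited growth, aimed at apicoplast-acting delayed death.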
Shiga toxin inh – Shiga toxin inhibition. inhibition, % at 38.7 µM. 9.2% of 290,000 active. Vero cells, Shiga toxin protein synthesis inhibition reporter; in the data active = inhibition mostly above about 28%, no sharp cut-off; inactive = mostly below about 43%; note: 0% is about no effect
Active calls of the source: *; i = inactive; ? = inconclusive; / = no result given; [ ] = dose if it differs, or a comment. Compounds with a hit are over-represented: about 21% of the library has one in this group of screens. Unless noted, calls come from the whole dose curve; as a rule, active = well fitted inhibition curve with a large enough effect; inconclusive = small, poorly fitted or top-dose-only effect, or another doubt; inactive = no such curve, though single readings can be large or run the other way.

SMILES | CHX counter | HCMV antiviral | HCV inhibitor | Pf growth 48h | Pf growth 96h | Shiga toxin inh
CCc1nnc(NC(=O)CSCc2cc(=O)c3ccc(C)cc3[nH]2)s1 | / | 1 | / | / | / | /
O=C(Nc1cccc(Cl)c1)Nc1ccc(Cl)cn1 | 7 | 13 | 23% | / | / | -7
O=C(Nc1ncccn1)c1cccc(Cl)c1 | / | 29 | 17% | / | / | /
O=C(Nc1ccc(Cl)cn1)c1ccc2[nH]c(=O)c(=O)[nH]c2c1 | 12* | 3 | 4% | 42% | 2% | 27
Cc1cccc(/C=N/NC(=O)c2cccc(NC(=O)c3ccccc3)c2)n1 | 14* | -9 | -8% | -4% | 26% | 27
Cn1nnc2cc(C(=O)NC3CC3)ccc21 | 6 | -5 | 17% | 39% | / | 10
COc1ccc(N2CCN(C(=O)c3cc4c(=O)oc5ccc(C)cc5c4s3)CC2)cc1 | / | 8 | / | / | / | /
CCOc1ccccc1NC(=O)c1ccc(C(=O)Nc2ccccc2OCC)nc1 | -2 | -64* | -4% | -5% | ? | 3
Cn1ccc2cc(S(=O)(=O)N3CCC(C(=O)NCCc4ccccc4)CC3)ccc21 | / | 9 | / | / | / | /
C/C(=N\Nc1ccc(S(=O)(=O)Nc2ccccc2)cc1[N+](=O)[O-])c1ccncc1 | -3 | 28 | / | 10µM* | ? | -4
Cc1ccccc1Nc1nc(-c2sc(NC(=O)c3ccccc3)nc2C)cs1 | 12 | / | / | 9.3µM* | 12µM* | 50*
CCN(CC)c1ccc(/C=N/NC(=O)c2cccc(S(=O)(=O)N3CCOCC3)c2)cc1 | 1 | 47 | 10µM* | 12% | 38% | -8
COc1cccc(/C=N/n2nnnc2N)c1OCc1ccccc1Cl | -1 | 3 | ? | 10% | 11% | 13
O=C(Nc1ccc(S(=O)(=O)N2CCCC2)cc1)c1ccc(Cl)nc1 | / | -29 | ? | ? | ? | /
Cc1ccc(-c2n[nH]c3c2C(c2ccccc2Cl)N(c2ccc(C(=O)O)cc2)C3=O)cc1 (stereo unspecified) | / | -24 | / | / | / | /
CN(C)C(=O)c1ccc(N/C=C(\C=O)c2nc3ccccc3o2)cc1 | 4 | 1 | 7% | 24% | 1% | 54
CCCN(C#N)c1nc(NCC)nc(NC(C)C)n1 | -3 | 6 | -18% | ? | ? | -11
CCOc1ccccc1NC(=O)Cn1c(=O)n(Cc2cccs2)c(=O)c2cccnc21 | / | -23 | / | / | / | /
O=C(Nc1ccc2c(c1)OCCO2)c1ccc(Br)cc1 | 33* | 17 | ? | 20% | 17% | 48
COc1ccc(NC(=O)c2c(NCc3cccs3)sc3c2CCCCC3)cc1 | / | -3 | / | / | / | /
Cc1nn(-c2nc3ccccc3s2)c(N)c1-c1ccc(Cl)cc1 | 33* | 93 | -19% | 37% | / | 54*
O=c1[nH]c(/C(Cl)=C/c2cc(Cl)ccc2O)nc2cc(Cl)ccc12 | -1 | -70* | -23% | -23% | 9.3µM* | -5
Cc1cccc(C)c1NC(=O)CSc1nnc(-c2cccnc2)o1 | 7 | 21 | 7% | 15% | -25% | 21
COC(=O)c1ccc(N=NN2CCCCC2)cc1 | 38* | ? | 1% | 148% | -15% | 127*
O=S1(=O)C2CC3C=CC2(CN1Cc1cccc(F)c1)O3 (stereo unspecified) | 5 | / | / | / | / | 18
SMILES | CHX counter | HCMV antiviral | HCV inhibitor | Pf growth 48h | Pf growth 96h | Shiga toxin inh
CCOC(=O)N1CCC(NC(=O)c2ccc(CO)c(C(=O)NC3CCN(C(=O)OCC)CC3)c2)CC1 | -2 | 18 | 9% | ? | ? | 15
CCOc1ccccc1N(C)C(=O)c1cn(C)c(=O)c2ccccc12 | -2 | 25 | 13% | / | -11% | -3
CN(C)c1ccc(NC(=O)Cn2nnc3sc4c(c3c2=O)CCC(C(C)(C)C)C4)cc1 (stereo unspecified) | / | -3 | / | / | / | /
COc1ccc(C(CNC(=O)c2oc3ccccc3c2C)N2CCCC2)cc1 (stereo unspecified) | / | -2 | ? | 9.3µM* | 9.3µM* | /
CCCn1cnc2c(=S)nc(N)[nH]c21 | 1 | -24 | 41% | ? | -22% | -8
COc1ccc(C(=O)Nc2cccc(-c3nnc(-c4ccco4)o3)c2)cc1 | 31* | -17 | 13µM* | / | / | 57
COc1ccc(C(=O)Nc2cccc(NC(=O)c3cccs3)c2)cc1 | 25* | 47 | -23% | 46% | 4% | 20*
O=C(O)CCc1ccc(-c2cccs2)n1CC1CCCO1 (stereo unspecified) | -4 | -24 | -2% | 3% | -3%[5.75 µM] | -12
COc1ccc(Cl)cc1NC(=O)c1nnn(Cc2cccc(C(F)(F)F)c2)c1N | / | -13 | / | / | / | /
CCn1c(SCC(=O)N2CCCc3ccccc32)nc2c(c1=O)SC(C)C2 (stereo unspecified) | -1 | 2 | ? | ? | ? | -2
CC1CC(C)CN(S(=O)(=O)N2CCCC(C(=O)NCCc3ccccc3)C2)C1 (stereo unspecified) | 2 | 0 | 3% | -13% | 26% | -4
Cc1nn(C)c2c1c(-c1ccccc1)cc(=O)n2Cc1ccc(F)cc1 | / | -2 | / | / | / | /
COc1ccccc1N1CCN(Cc2cc(=O)c(OCC(=O)NC(C)C)co2)CC1 | 2 | -38 | 22% | 3% | ? | -3
COC(=O)c1ccc(C2c3c(-c4ccccc4O)n[nH]c3C(=O)N2Cc2cccnc2)cc1 (stereo unspecified) | / | 5 | / | / | / | /
CCc1ccc(N(CC(=O)NC2CCCCC2)S(=O)(=O)c2c(C)noc2C)cc1 | -1 | -20 | 1% | / | 1.9µM* | 2
CCc1ccc(Nc2sc(C(=O)c3ccccc3)c(N)c2S(C)(=O)=O)cc1 | / | -9 | / | / | / | /
O=C(CCn1c(=O)oc2ccccc21)N1CCN(C(c2ccccc2)c2ccccc2)CC1 | -5 | -9 | ? | 5.9µM* | 31% | -2
O=C(CSc1ccc(Cl)cc1)NC1CCCC1 | 35* | 32 | 5% | 57% | 69% | 72*
COc1ccccc1/C=N/NC(=O)c1cccc(NC(=O)c2ccccc2Cl)c1 | 11 | -35 | ? | -12% | ? | 30
Cc1ccc(C)c(NC(=O)COc2cccc3c2CCN(Cc2ccccc2C)C3=O)c1 | 2 | -9 | 5% | ? | 10µM* | -11
Nc1ccc2c(c1)OCCOCCOCCOCCOCCO2 | 18 | -17 | 9% | 188% | 5.9µM* | -10
COc1ccc(OC)c(CCNC(=O)c2cc3c(=O)oc4ccc(C)cc4c3s2)c1 | / | -6 | / | / | / | /
OC(COc1ccccc1)CN1CCC(Cc2ccccc2)CC1 (stereo unspecified) | -4 | 72 | -5% | -9% | ? | -4
CCOC(=O)CSc1nc2ccccc2c(=O)n1CCCCCC(=O)NCc1ccco1 | 7 | ? | -28% | 12µM* | 33% | -6
Cc1cccc(NC(=O)C(Cc2ccccc2)n2cccc2)c1C (stereo unspecified) | / | 21 | / | / | / | /

High-throughput results from PubChem BioAssay.
